Screening data (PubChem)
Cruzain Triton – qHTS Assay for Promiscuous and Specific Inhibitors of Cruzain (with detergent); Cruzipain (Trypanosoma cruzi), P25779; hit rate 0.43% among 200,000; purified cruzain, Z-FR-AMC fluorescence, 0.01% Triton; AID 1478, 2009; Potency, µM, without a hit: max response, negative = inhibition, most hits filed as inhibitors;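 note: plate controls were neutral wells for no effect and buffer without enzyme for full effect; nearly all actives have a fitted effect of over 40% in size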
Target sequence (P25779 123-467 limits assumed): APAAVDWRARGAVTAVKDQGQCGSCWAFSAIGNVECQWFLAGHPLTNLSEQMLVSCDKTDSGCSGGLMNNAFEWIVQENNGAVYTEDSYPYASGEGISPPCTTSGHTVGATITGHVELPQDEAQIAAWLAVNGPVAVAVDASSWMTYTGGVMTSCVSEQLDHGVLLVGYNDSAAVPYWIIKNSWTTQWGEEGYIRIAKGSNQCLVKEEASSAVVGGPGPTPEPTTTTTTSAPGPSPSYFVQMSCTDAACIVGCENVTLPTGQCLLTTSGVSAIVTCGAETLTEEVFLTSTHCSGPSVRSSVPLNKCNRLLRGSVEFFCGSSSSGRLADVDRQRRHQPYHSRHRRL
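Cysteine protease activity tested under reducing, mildly acidic conditions (100 mM sodium acetate pH 5.5, 5 mM DTT) plus 0.01% Triton X-100. Cruzain 1.5 nM; substrate Z-FR-AMC 2 uM; 15 min compound preincubation at room temperature.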
Cruzain inh noDet – qHTS Assay for Promiscuous and Specific Inhibitors of Cruzain (without detergent). Cruzipain (Trypanosoma cruzi), P25779. AID 1476, 2009. Potency, µM, for the others: max response, negative = inhibition, hits mostly inhibitors. hit rate 2.3% among 200,000. purified cruzain, Z-FR-AMC fluorescence, no detergent;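 note: plate controls were enzyme without inhibitor for no effect and buffer without enzyme for full effect; nearly all actives have a fitted effect of over 40% in size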
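Detergent-free condition (0.00005% Triton X-100) in acetate buffer pH 5.5 with DTT. 1.5 nM enzyme and compound were pre-mixed 15 min, then 2 uM Z-FR-AMC substrate added; reaction progress from fluorescence change between first and third reads (60 s).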
* marks the source's active call; other numbers are inactive results; ? = inconclusive; ! = not active in a repeat. In the library only some 2.4% were active in any assay of this set; here they are far more common. Calls come from the whole dose curve; as a rule, active = well fitted curve in the direction sought with a large enough effect; inconclusive = small, poorly fitted or top-dose-only effect, or another doubt; inactive = no such curve, though single readings can be large; an effect the other way counts as inactive or inconclusive. Potency is the fitted concentration of half-maximal effect.

SMILES	Cruzain Triton	Cruzain inh noDet
CCC(=O)NC(NC(=S)Nc1ccc(S(N)(=O)=O)cc1)C(Cl)(Cl)Cl (stereo not given)	-4%	11%
C/C(=N\NC(=S)NCCc1ccccc1)c1ccc(C#N)cc1	-6%	10µM*
CCOC(=O)c1c(NC(=O)C(C)N2CCN(S(=O)(=O)c3cccs3)CC2)sc2c1CCC(C)C2 (stereo not given)	-1%	7.9µM*
COc1ccccc1/C=C/C(=O)NC(=S)Nc1ccc(S(=O)(=O)N(C)c2ccccc2)cc1	2%	4µM*
Cc1ccc(C(=O)Nc2nnc(S(=O)(=O)N(C)Cc3ccc(Cl)cc3)s2)cc1	6%	-6%
COc1ccc(-n2c(SCC(=O)Nc3sc4c(c3C#N)CCCC4)nnc2-c2ccccc2OC)cc1	-2%	25µM*
COC(=O)c1sc2cccc(F)c2c1S(=O)(=O)N1CCN(c2ccc(C)cc2C)CC1	-6%	?
COCCn1c(=N)c(C(=O)NCCc2ccc(OC)cc2)cc2c(=O)n3cccc(C)c3nc21	-4%	-3%
COc1cc(OC)c(NC(=O)Cn2c(=O)c(C(F)(F)F)nc3ccccc32)cc1Cl	1%	-6%
Cc1cccc2sc(N(Cc3cccnc3)C(=O)C3CCCCC3)nc12	-6%	7%
CCNc1ncc2nc(-c3cccs3)c(=O)n(CCc3ccccc3)c2n1	-4%	-7%
O=C(COC(=O)COc1ccc(Cl)cc1)NC1CCCCC1	0%	2%
COc1ccccc1N1CCN(S(=O)(=O)c2cc(C(=O)Nc3ccc(Oc4ccccc4)cc3)ccc2F)CC1	0%	7.9µM*
N#Cc1nc(-c2cccc3ccccc23)oc1NCCN1CCOCC1	-30%	-4%
COc1cccc(Nc2sc(C(=O)c3ccc(Cl)cc3)c(N)c2C(=O)NCc2ccc(C)cc2)c1	0%	?
CCc1ccc(CCN2CCCCC2)nc1	2%	7%
CCOC(=O)c1c(C)[nH]c(C)c1S(=O)(=O)N1CCCC(C(=O)Nc2ccc(C)c(N(C)C)c2)C1 (stereo not given)	1%	6%
COc1ccc(-c2cc(C#N)nc(Oc3ccc(Cl)cc3)n2)cc1	28µM*	25µM*
Cc1sc(NC(=S)NC(=O)c2ccc(C(C)(C)C)cc2)c(C#N)c1C	1%	10µM*
COc1cc(/C=C(\C#N)c2nc3ccccc3[nH]2)cc(Cl)c1OCc1ccccc1Cl	0%	10µM*
Cc1cc(-c2ccc(S(=O)(=O)Nc3cccc(Cl)c3C)cc2)on1	-9%	-12%
O=C(CCS(=O)(=O)c1cccs1)Nc1ccc(C(=O)Nc2cccc(Cl)c2)cc1	-11%	-25%
CN1CCN(S(=O)(=O)c2cccc(C(=O)Nc3sc4c(c3C(N)=O)CCCC4)c2)CC1	?	13µM*
COc1ccc(-c2cc(-c3ccccc3)nc(SCC(=O)Nc3ccccc3C)c2C#N)cc1	-1%	-6%
COc1cc2ccc(=O)oc2cc1O	25µM*!	32µM*
SMILES	Cruzain Triton	Cruzain inh noDet
Cc1ccccc1Cn1c2ccccc2c2cnn(CC(=O)NCC(C)c3ccccc3)c(=O)c21 (stereo not given)	-2%	3%
CCOc1ccc(C2c3c(oc4ccc(C)cc4c3=O)C(=O)N2Cc2ccc3c(c2)OCO3)cc1OC (stereo not given)	0%	9%
O=C(Cc1ccccc1)Nc1nnc(-c2cccc([N+](=O)[O-])c2)s1	-1%	16µM*
CCOC(=O)C1=C(CSc2nc3ccccc3s2)NC(=O)NC1c1ccc(OC)cc1 (stereo not given)	-3%	25µM*
O=C(CNC(=O)c1ccco1)NCC(=O)OC(C(=O)c1ccccc1)c1ccc(Cl)cc1 (stereo not given)	?	-26%
CCCCOC(=O)c1ccc(Nc2nc3ccc(C(=O)c4ccccc4)cc3n3cnnc23)cc1	-2%	-3%
CCCCOc1ccc(NC(=S)Nc2cc(C)nc(SCCCC)n2)cc1	0%	25µM*
c1cc2c3c(c1)ccc1cccc(c13)C2	3%	-4%
COc1ccc(-c2noc(-c3ccc(NC4CCCC4)c([N+](=O)[O-])c3)n2)cc1OC	-4%	?
CCN(CC)c1ccc(NC(=O)c2cc(S(=O)(=O)N3CCc4ccccc43)cn2C)c(C)c1	-3%	-4%
COc1cc2c(cc1NC(=O)c1ccc(C)c([N+](=O)[O-])c1)oc1ccccc12	3%	25µM*
CCOC(=O)c1c(-c2ccc(C)o2)csc1NC(=S)NC(=O)c1cccs1	-1%	25µM*
Cc1nc(N2CCOCC2)c2nc(-c3ccccc3)n(CCCN(C)C)c2n1	-9%	-6%
COC(=O)c1sc2nc(SCc3cccc(Cl)c3)n(N)c(=O)c2c1C	-12%	?
CCOC(=O)c1ccc(NC(=O)CCCc2nc(-c3cc(OC)c(OC)c(OC)c3)no2)cc1	-6%	?
COc1ccc(Cn2c(SCc3ccccc3C)nc3cc(OC)c(OC)cc3c2=N)cc1	16µM*	?
COc1cc(Cl)c(C)cc1NC(=O)Cn1cc(S(=O)(=O)N2CCC(C)CC2)c2ccccc2c1=O	3%	16%
COc1ccc(Cl)cc1NC(=O)Cn1cccc1	0%	2%
O=C(OCc1ccccc1Cl)c1ccc(-c2nnn(Cc3ccccc3)n2)cc1	-1%	-10%
